The values that follow come from PubChem BioAssay (Tox21).

Each structure is given as a SMILES string. Inconclusive results are not listed. Where a call stands in place of a potency, no number is given. The source made the active and inactive calls. Unless noted, the call rests on the fitted dose curve; in most records, active means well fitted cell-killing curve with a large enough effect in the repeat runs; inconclusive means weak or mixed curves; inactive means flat fitted curve, though single readings scatter.
Potency means the concentration at half of the fitted maximal effect.

The first experiment deals with Androgen receptor (Homo sapiens) (UniProt P10275). Briefly: qHTS assay to identify small molecule agonists of the androgen receptor (AR) signaling pathway in the presence of an antagonist (AID 1259381; calls by dose curve; further: nearly all actives have a fitted effect of over 15% in size). Particulars: MDA-kb2 MMTV-luciferase, AR agonist + nilutamide, 16 h; series mostly up to 92.4 µM. Put shortly: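 AR antagonist background: nilutamide 3.0uM final. Cell line: MDA-kb2, MMTV-driven luciferase, responsive to both AR and GR. Exposure 16hr, 37C, no CO2; ONE-Glo luminescence.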
Chain of Androgen receptor (Homo sapiens) (P10275 whole entry, looked up): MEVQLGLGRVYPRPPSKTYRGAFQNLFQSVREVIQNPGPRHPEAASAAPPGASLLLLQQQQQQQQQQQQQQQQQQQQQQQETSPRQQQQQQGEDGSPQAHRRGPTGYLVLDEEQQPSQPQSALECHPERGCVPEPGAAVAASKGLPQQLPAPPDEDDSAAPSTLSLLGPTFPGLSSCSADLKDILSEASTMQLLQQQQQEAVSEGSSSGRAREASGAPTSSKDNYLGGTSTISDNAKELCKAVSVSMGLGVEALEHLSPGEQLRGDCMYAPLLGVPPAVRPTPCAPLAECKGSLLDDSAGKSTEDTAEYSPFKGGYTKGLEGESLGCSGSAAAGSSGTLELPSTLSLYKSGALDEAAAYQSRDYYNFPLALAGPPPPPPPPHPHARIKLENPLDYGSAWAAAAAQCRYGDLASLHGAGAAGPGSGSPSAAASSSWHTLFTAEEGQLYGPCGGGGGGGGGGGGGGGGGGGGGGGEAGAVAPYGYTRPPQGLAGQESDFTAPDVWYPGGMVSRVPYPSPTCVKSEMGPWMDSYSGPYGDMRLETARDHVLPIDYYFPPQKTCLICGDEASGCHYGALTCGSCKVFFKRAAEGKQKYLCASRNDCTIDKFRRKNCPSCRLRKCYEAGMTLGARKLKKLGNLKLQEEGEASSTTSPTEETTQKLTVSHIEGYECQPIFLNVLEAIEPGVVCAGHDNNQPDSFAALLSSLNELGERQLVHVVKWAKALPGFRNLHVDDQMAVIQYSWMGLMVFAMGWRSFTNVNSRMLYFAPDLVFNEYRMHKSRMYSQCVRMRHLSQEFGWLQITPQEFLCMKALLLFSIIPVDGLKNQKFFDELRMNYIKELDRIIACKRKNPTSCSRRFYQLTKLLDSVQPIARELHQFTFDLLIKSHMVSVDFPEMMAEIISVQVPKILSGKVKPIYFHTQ
(In general: Quantitative high-throughput screening tests each substance at several concentrations.)
With `CC#C[C@]1(O)CC[C@H]2[C@@H]3C[C@H](C)C4=CC(=O)CC[C@]4(C)[C@H]3CC[C@@]21C`, the Potency is 0.237 µM (active).

Turning to `CCOP(=O)(OCC)Oc1nc(Cl)c(Cl)cc1Cl`, the Potency result was “inactive”.

`Cc1ccccc1OP(=O)(Oc1ccccc1C)Oc1ccccc1C`: the Potency result was “inactive”.

`Fc1ccc(C(OCCN2CCN(CCCc3ccccc3)CC2)c2ccc(F)cc2)cc1`: the Potency result was “inactive”.

System in the next experiment: not listed separately
In words: qHTS assay to identify small molecule antagonists of the estrogen receptor beta (ER-beta) signaling pathway - cell viability counter screen (AID 1259382). Further: nearly all actives have a fitted effect of over 55% in size. Particulars: ER-beta-UAS-bla HEK293T viability, CellTiter-Glo luminescence, 16 h; series mostly up to 92.4 µM. Put shortly: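 HEK293T ER-beta-UAS-bla, 2% charcoal-stripped FBS; compounds + 1nM E2 16 hr 37C; CellTiter-Glo luminescence, 30 min RT.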
For the compound `CO/N=C(/C1=NOCCO1)c1ccccc1Oc1ncnc(Oc2ccccc2Cl)c1F`, the Potency entry is “inactive”.

Regarding `COP(=S)(OC)Oc1ccc([N+](=O)[O-])c(C)c1`, the Potency result is “inactive”.

For the compound `CN1CCc2cc3c(cc2C1O)OCO3` (stereo not given), the Potency result was “inactive”.

Turning to `O=[N+]([O-])[O-].[Tl+]`, the Potency result was “inactive”.

With `CC#C[C@]1(O)CC[C@H]2[C@@H]3C[C@H](C)C4=CC(=O)CC[C@]4(C)[C@H]3CC[C@@]21C`, the Potency result is “inactive”.

In the case of `CC1CCCC1`, the Potency result is “inactive”.

As to `C[C@@H]1CC2=CC(=O)CC[C@@H]2[C@H]2CC[C@@]3(C)[C@@H](CC[C@]3(C)O)[C@@H]21`, the Potency result was “inactive”.

`CCOC(=O)CCN(SN(C)C(=O)Oc1cccc2c1OC(C)(C)C2)C(C)C`: the Potency result is “inactive”.

As to `c1csc(-c2ccc(-c3cccs3)s2)c1`, the Potency result was “inactive”.

Turning to `CN1C2CCC(C)(C)C1CC(OC(=O)C(O)(c1cccs1)c1cccs1)C2` (stereo not given), the Potency entry is “inactive”.

As for `CCc1cccc(C)c1N(C(=O)CCl)[C@@H](C)COC`, the Potency entry was “inactive”.

Take `CCCC[N+]1(C)CCCC1` (tested in a mixture with another compound): the Potency result is “inactive”.

With `CCCCN(CCCC)C(=S)[S-].CCCCN(CCCC)C(=S)[S-].[Ni+2]`, the Potency entry was “inactive”.

For `O.O.O.O=C([O-])[C@H]([O-])[C@@H]([O-])C(=O)[O-].O=C([O-])[C@H]([O-])[C@@H]([O-])C(=O)[O-].[K+].[K+].[Sb+3].[Sb+3]`, the Potency result was “inactive”.

In the case of `Oc1ccc(Cl)c(Cl)c1`, the Potency entry was “inactive”.

Regarding `NC1CCC(CC2CCC(N)CC2)CC1` (stereo not given), the Potency entry was “inactive”.

Take `CC(=O)[O-].CC(=O)[O-].[Co+2]`: the Potency result was “inactive”.

As to `O=c1c2ccccc2c(=O)c2c1cc(Cl)c1[nH]c3c([nH]c12)c(Cl)cc1c(=O)c2ccccc2c(=O)c13`, the Potency entry is “inactive”.

Regarding `CNN`, the Potency entry is “inactive”.

For the compound `[Cl-].[Cl-].[Cl-].[Yb+3]`, the Potency entry was “inactive”.

Take `c1cc[n+]2c(c1)-c1cccc[n+]1CC2`: the Potency entry was “inactive”.

Consider `CCN(CC)C(=S)S`, for which the Potency was 12.1 µM (active).

Consider `ClC1=C(Cl)[C@]2(Cl)[C@H]3[C@H]([C@@H]4C=C[C@H]3C4)[C@@]1(Cl)C2(Cl)Cl`, for which the Potency entry is “inactive”.

For the compound `CC(C)[C@@H](Nc1ccc(C(F)(F)F)cc1Cl)C(=O)OC(C#N)c1cccc(Oc2ccccc2)c1` (stereo not given in full), the Potency result is “inactive”.

Regarding `CCCCn1cc[n+](C)c1` (tested in a mixture with another compound), the Potency result is “inactive”.

`CCCCC(CC)COC(=O)c1ccccc1C(=O)OCC(CC)CCCC` (stereo not given): the Potency result is “inactive”.

`CSC(C)(C)/C=N/O`: the Potency entry is “inactive”.

Take `Fc1ccc(C(OCCN2CCN(CCCc3ccccc3)CC2)c2ccc(F)cc2)cc1`: the Potency was 26.6 µM (active).

As for `Oc1cc(Cl)cc(Cl)c1`, the Potency result was “inactive”.

As to `CC(=O)O.CC(=O)O.CC(=O)O.CC(=O)O.CC(=O)O.CC(=O)O.CC(=O)O.O.O.[Cr].[Cr].[Cr]`, the Potency entry was “inactive”.

Consider `O=C1C[C@@H]2OCC=C3CN4CC[C@]56c7ccccc7N1[C@H]5[C@H]2[C@H]3C[C@H]46`, for which the Potency result was “inactive”.

In the case of `c1ccc(N=NNc2ccccc2)cc1`, the Potency result is “inactive”.

For `O=S(=O)(NS(=O)(=O)C(F)(F)F)C(F)(F)F`, the Potency result was “inactive”.

On to `Cc1cccc(Cc2cnc[nH]2)c1C`, for which the Potency result was “inactive”.

For `C[C@]12C/C(=C/O)C(=O)C[C@@H]1CC[C@@H]1[C@@H]2CC[C@@]2(C)[C@H]1CC[C@]2(C)O`, the Potency was 49 µM (active).

On to `CO/N=C(\C(=O)OC)c1ccccc1CO/N=C(\C)c1cccc(C(F)(F)F)c1`, for which the Potency entry is “inactive”.
